Assay results as given in PubChem BioAssay (NCATS).
Records with an inconclusive call do not appear. Unmarked numbers belong to inactive results. Activity calls are given as the source filed them. The call rests on the fitted dose curve; in most records, active means well fitted inhibition curve with a large enough effect; inconclusive means small, poorly fitted or top-dose-only effect; inactive means flat fitted curve, though single readings scatter.
On the % scale 0 is the no-effect control and ±100 the full control effect; potency means the concentration at half of the fitted maximal effect.

These molecules were tested on KB-3-1 (assay: Cytotoxic Profiling of Annotated Libraries Using Quantitative High-Throughput Screening (AID 1296008; further: nearly all actives have a fitted effect of over 60% in size)). Conditions: Five cell lines viability, CellTiter-Glo ATP luminescence, 48-72 h; max response: active compounds read low.
How it was run: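 Cells exposed to compounds for 48 or 72 hr at 37 degrees Celsius. Viability read as ATP-coupled luminescence with CellTiter-Glo after 10 min at room temperature.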
With `CCC(C)/C=C(C)/C=C/c1cc2c(cn1)C(=O)C(C)(OC(C)=O)C(O)=C2Cl` (centres undefined) the outcome was “inactive”.
In the case of `CC1=C2C(O)C(=O)OC(c3ccoc3)C2(C)CCC1O` (centres undefined), the outcome is reported as “inactive”.
In the case of `CC(C)c1nc(-c2ccc(NC(=O)Nc3cccc(C(F)(F)F)c3)c3ccccc23)c2c(N)nccn12`, the Potency is reported as 5800 nM (active).
With `COc1ccc(-c2cnc3ccc(NCc4ccc(S(N)(=O)=O)cc4)nn23)cc1OC` the max response was -8.36%.
`COc1ncc(Nc2ncc([C@H](C)N3CCN(S(C)(=O)=O)CC3)cc2-c2nc(C)nc(N)n2)cc1F` was tested, and the Potency was 6510 nM (active).
With `CO[C@H]1C[C@@H]2CC[C@@H](C)[C@@](O)(O2)C(=O)C(=O)N2CCCC[C@H]2C(=O)O[C@H]([C@H](C)C[C@@H]2CC[C@H](n3cnnn3)[C@H](OC)C2)CC(=O)[C@H](C)/C=C(\C)[C@@H](O)[C@@H](OC)C(=O)[C@H](C)C[C@H](C)/C=C/C=C/C=C/1C` the max response was -0.0133%.
Molecule `CC(C)c1cc(C(=O)N2CC[C@H](NC(=O)C3CC3)C2)n[nH]1` has a max response of -1.18%.
For `Cc1cccc(C)c1-n1c(=O)c2cnc(Nc3ccc(N4CCN(C)CC4)cc3)nc2n2c3ccccc3nc12`, the Potency was 731 nM (active).
For `CCN1CCN(Cc2ccc(NC(=O)c3ccc(C)c(/C=C/c4cnc5[nH]ccc5c4OC)c3)cc2C(F)(F)F)CC1`, the Potency was 18400 nM (active).
`C=C(C(=O)O)C1CCC2(C)CCCC(C)(O)C2C1` (centres undefined) was tested, and the outcome was “inactive”.
`C[C@@H]1C(=O)O[C@H](C)[C@H]1CC(=O)[C@](C)(O)[C@H]1CC[C@@]2(O)C3=CC(=O)[C@@H]4C[C@@H](O)[C@@H](O)C[C@]4(C)C3CC[C@]12C` (some centres undefined) was tested, and the max response was -2.99%.
For `CC(=O)OC1/C(C)=C/C(=O)C(OC(C)=O)C(C)(C)/C=C/C(C)C(=O)C2(OC(C)=O)CC(C)C(OC(=O)c3ccccc3)C12` (centres undefined), the outcome was “inactive”.
In the case of `COC1=CC(=O)CC(C)C12Oc1cc(OC)cc(O)c1C2=O` (centres undefined), the outcome is reported as “inactive”.
`CC(=O)O[C@@H]1[C@H](O)[C@@H](O[C@@H]2O[C@@H](C)[C@H](O[C@@H]3OC[C@@H](O)[C@H](O[C@@H]4OC[C@@H](O)[C@H](O)[C@H]4O)[C@H]3O)[C@@H](O[C@@H]3O[C@H](CO)[C@@H](O)[C@H](O)[C@H]3O)[C@H]2O)[C@H](OC(=O)[C@]23CCC(C)(C)C[C@H]2C2=CCC4[C@@]5(C)CC[C@H](O[C@@H]6O[C@H](C(=O)O)[C@@H](O)[C@H](O[C@@H]7OC[C@@H](O)[C@H](O)[C@H]7O)[C@H]6O[C@@H]6O[C@H](CO)[C@H](O)[C@H](O)[C@H]6O)[C@@](C)(C=O)C5CC[C@@]4(C)[C@]2(C)CC3)O[C@@H]1C` (some centres undefined) was tested, and the max response was -1.2%.
`COc1cc2ncnc(Nc3ccc(F)c(Cl)c3)c2cc1NC(=O)/C=C/CN1CCCCC1` was tested, and the Potency was 13000 nM (active).
For `CCCC(=O)O[C@@H]1[C@@H]2[C@@H](OC(C)=O)[C@]3(C)C(=O)[C@H]4[C@@H](OC(C)=O)C(C)(C)C[C@H]4[C@]3(C)C(=O)[C@@]2(OC(C)=O)C[C@@H]1C`, the max response was 8.81%.
Molecule `Cc1noc(-c2ccc(-c3ccc(CC(=O)O)cc3)cc2)c1NC(=O)O[C@H](C)c1ccccc1` has a max response of 0.957%.
Work on `OCc1ccc(O[C@@H]2O[C@H](CO)[C@@H](O)[C@H](O)[C@H]2O)cc1` yielded a max response of -3.37%.
`CN1CCC(Nc2nc(Nc3ccc(Oc4ccccc4)cc3)c3c(=O)[nH]cc(Br)c3n2)CC1` was tested, and the Potency was 5800 nM (active).
With `CC(C)CCC(=O)CC1c2ccccc2C(=O)N1c1ccc2ccc(Cl)nc2n1` (centres undefined) the max response was 2.42%.
`O=C(O)[C@H](Cc1ccc(Nc2nccc3ccncc23)cc1)NC1=C(Br)C(=O)C12CCCCC2` was tested, and the outcome was “inactive”.
In the case of `C=C[C@H]1[C@H](O[C@@H]2O[C@H](CO)[C@@H](O)[C@H](O)[C@H]2O)OC=C(C(=O)OC)[C@H]1CCOC(=O)c1cc(O)c(O)c(O)c1`, the outcome is reported as “inactive”.
Molecule `CO[C@H]1C[C@@H]2CC[C@@H](C)[C@@](O)(O2)C(=O)C(=O)N2CCCC[C@H]2C(=O)O[C@H]([C@H](C)C[C@H]2CC[C@@H](OP(C)(C)=O)[C@H](OC)C2)CC(=O)[C@H](C)/C=C(\C)[C@@H](O)[C@@H](OC)C(=O)[C@H](C)C[C@H](C)/C=C/C=C/C=C/1C` has a max response of 4.5%.
In the case of `CCCCNc1ncc2c(-c3ccc(F)cc3)nn(CC3CCC(N)CC3)c2n1` (centres undefined), the Potency is reported as 2820 nM (active).
In the case of `O=C(/C=C/c1cccc(S(=O)(=O)Nc2ccccc2)c1)NO`, the Potency is reported as 2820 nM (active).
With `COC(=O)N1CCC(n2ncc3c(N4CCOCC4)nc(-c4ccc(NC(=O)Nc5ccc(CO)cc5)cc4)nc32)CC1` the Potency was 231 nM (active).
`CC(C)(C)c1ccc(S(=O)(=O)NCc2ccc(C(=O)Nc3cccnc3)cc2)cc1` was tested, and the Potency was 731 nM (active).
For `CCCNc1ccc2ncc(-c3ccc4[nH]ncc4c3)n2n1`, the Potency was 1300 nM (active).
Work on `CC(O)/C=C/C1C(C)C(O[C@@H]2O[C@H](CO)[C@@H](O)[C@H](O)[C@H]2O)C(O)CC1(C)C` (some centres undefined) yielded a max response of 3.1%.
`C[C@@H]1O[C@@H](O[C@@H]2[C@@H](O)[C@@H](O[C@]3(CO)O[C@H](CO)[C@@H](O)[C@@H]3OC(=O)/C=C/c3ccc(O)cc3)O[C@H](CO)[C@H]2OC(=O)/C=C/c2ccc(O)cc2)[C@H](O)[C@H](O)[C@H]1O[C@@H]1O[C@@H](C)[C@H](O[C@@H]2OC[C@](O)(CO)[C@H]2O)[C@@H](O)[C@H]1O` showed a max response of 3.92%.
`O=C(C(c1ccccc1)c1ccccc1)N1CCN(CC(O)COc2cccc3ncccc23)CC1` (centres undefined) was tested, and the max response was -28.1%.
`O=C(CO)[C@@H](O)[C@H](O[C@@H]1O[C@H](CO)[C@H](O)[C@H](O)[C@H]1O)[C@H](O)CO` showed a max response of 5.5%.
With `O=C1NC(=O)C(c2cn(-c3ccccc3)nc2-c2ccc(F)cc2)N1` (centres undefined) the outcome was “inactive”.
For `CCCC(=O)NCCc1csc(-c2ccc(Cl)cc2)n1`, the max response was -24.2%.
For `CC1(CCOC2OC(CO)C(O)C(O)C2O)CCC23OC2(C1)C(O)CC1C(C)(C(=O)O)CCCC13C` (centres undefined), the max response was 8.97%.
In the case of `C=C(C)C(=O)O[C@H]1C[C@@](C)(O)C(=O)CC(O)/C(C)=C\[C@H]2OC(=O)C(=C)[C@H]12` (some centres undefined), the outcome is reported as “inactive”.
With `COC(=O)CC(O)CC(O)/C=C/c1c(C)ccc2c1C(O)CC(C)C2` (centres undefined) the outcome was “inactive”.
Work on `CC1(C)CCCC2(C)C1CC(=O)C13CC(CCC12)C(O)(CO)C3` (centres undefined) yielded a max response of 8.26%.
For `C=C(C)C(=O)OC1CC2(C)OC(=CC2=O)C(=C)CC2OC(=O)C(COC)C12` (centres undefined), the max response was -15.6%.
